Assay results reported in PubChem BioAssay (NCATS).
Records with an inconclusive call do not appear. Active and inactive are the calls of the source. Unless noted, calls come from the whole dose curve; as a rule, active = well fitted curve in the direction sought with a large enough effect; inconclusive = small, poorly fitted or top-dose-only effect, or another doubt; inactive = no such curve, though single readings can be large; an effect the other way counts as inactive or inconclusive.

Experiments:
[1] = target: Voltage-gated inwardly rectifying potassium channel KCNH2 (Homo sapiens) (UniProt Q12809); assay: qHTS Assay for Small Molecule Inhibitors of the Human hERG Channel Activity (AID 588834);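 note: lower thallium flux fluorescence means stronger hERG block; nearly all actives have a fitted effect of over 50% in size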; note: potency is the fitted concentration of half-maximal effect
Procedure, shortened: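 Measured: FluxOR fluorescence after thallium stimulation in U2OS cells transduced with hERG by baculovirus. Compounds pre-incubated around 10 min; medium Opti-MEM with 2% FCS. AC50 from Hill equation.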

[2] = S16 Schwann cell viability assay (CellTiter-Glo assay) (AID 624031); note: nearly all actives have a fitted effect of over 70% in size; note: potency is the fitted concentration of half-maximal effect
Procedure, shortened: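 Concentration-effect curves come from CellTiter-Glo luminescence of S16 rat Schwann cells after 24 h compound exposure. Each reading was normalized to DMSO wells (0%) and wells without cells, and curves were ranked by r2 and response magnitude.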

[3] = S16 Schwann cell PMP22 intronic element beta-lactamase assay (AID 624044; calls by dose curve; note: nearly all actives have a fitted effect of over 15% in size; note: potency is the fitted concentration of half-maximal effect)
Procedure, shortened: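 Rat S16 Schwann cells with beta-Lac driven by a PMP22 intronic element, compound-treated 24 h at 37 °C. LiveBLAzer FRET B/G read: 460 nm normalized to potassium clavulanate vs DMSO; 535 nm FRET as viability; concentration-effect curves classified.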

[4] = S16 Schwann cell PMP22 intronic element firefly luciferase assay (AID 624032); note: nearly all actives have a fitted effect of over 30% in size; note: potency is the fitted concentration of half-maximal effect
Procedure, shortened: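 Rat S16 Schwann cells stably carrying firefly luciferase driven by a PMP22 intronic element, in 10% FBS, treated 24 h at 37 C. ONE-Glo luminescence normalized to PTC124 control and DMSO (0%); curves classed by r2, magnitude and activity.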

[5] = qHTS assay for small molecule agonists of the antioxidant response element (ARE) signaling pathway (AID 651741; active = well fitted activation curve with a large enough effect in the signal ratio; the % refers to the signal ratio; note: % of control where 0% means no effect)
Procedure, shortened: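 HepG2 ARE-bla cells plated at 2,000 cells/well and incubated 5 h at 37 C/5% CO2 received 23 nL compound in DMSO. After 16 h at 37 C, LiveBLAzer B/G FRET substrate was applied for 2 h at room temperature and fluorescence read.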

[6] = qHTS assay for small molecule activators of the p53 signaling pathway (AID 651743; active = well fitted activation curve with a large enough effect in the signal ratio, not every such curve was filed as active; the % refers to the signal ratio; note: % of control where 0% means no effect); conditions: HCT-116 p53RE-bla, beta-lactamase FRET ratio, 16 h; stronger effect = higher value
Procedure, shortened: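 HCT-116 p53RE-bla, 4,000 cells/well; 5 h settle; cpd/DMSO 16 h, 37 C; LiveBLAzer B/G 2 h RT; fluorescence intensity.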

[7] = qHTS assay for small molecule activators of the nuclear factor-kappa B (NF-kB) signaling pathway (AID 651749; active = well fitted activation curve with a large enough effect in the signal ratio; the % refers to the signal ratio; note: % of control where 0% means no effect); conditions: NF-kB-bla ME-180 cells, beta-lactamase FRET ratio, 16 h; activation: stronger effect = higher value
Procedure, shortened: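 Incubation lasted 16 hr at 37C in 5% CO2 after 23 nL compound addition to ME-180 NF-kB-bla cells. Activation appears as beta-lactamase-mediated FRET loss.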

[8] = target: Glutaminase kidney isoform, mitochondrial (Homo sapiens) (UniProt O94925); assay: qHTS for Inhibitors of Glutaminase (GLS): LOPAC Validation (AID 624146); note: nearly all actives have a fitted effect of over 60% in size; note: potency is the fitted concentration of half-maximal effect
Procedure, shortened: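 hKGA in 45 mM KH2PO4 (pH 8.2), 0.02% Tween-20 with compound, then 1mM L-Glutamine (stock as added) plus glutamate oxidase/HRP/Amplex red coupling mix. Fluorescence read initially and after 30 min at RT; signal change reflects glutamate formation.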

[9] = qHTS of Trypanosoma Brucei Inhibitors: LOPAC Validation (AID 624147); note: 0% is about no effect
Procedure, shortened: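 Assay buffer: 50 mM TEA pH 7.2, 100 mM KCl, 10 mM MgCl2, 0.05% BSA, 0.01% Tween-20. Pyruvate kinase from T. brucei plus substrate met compound, then ADP (130 uM final). Luminescence was read post 45 min RT.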

[10] = target: Glucagon-like peptide 1 receptor (Homo sapiens) (UniProt P43220); assay: qHTS of GLP-1 Receptor Agonists: LOPAC Validation (AID 624148);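 note: 0% is about no effect; higher luminescence signal means agonism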
Procedure, shortened: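 HEK293 cells stably co-expressing GLP-1R and a cAMP-responsive luciferase reporter, plated 12 hours before compound, then incubated 4-6 hr at 37 deg C. Luminescence read 12 min after detection reagent.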

[11] = HTS Assay for Allosteric Antagonists of the Human D2 Dopamine Receptor: Hit Validation in HTRF (AID 624455);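 note: stable D1 dopamine receptor cell line scored for blocking the D1 response; % is set by controls: 0 for no effect and ±100 for the full control effect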
Procedure, shortened: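 Signal from an HTRF read-out in D1-expressing stable cells gave hit activity as inhibition of the D1 response.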

[12] = target: Luciferin 4-monooxygenase (Photinus pyralis) (UniProt P08659); assay: Biochemical firefly luciferase enzyme assay for NPC (AID 624030);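 note: purified P. pyralis luciferase at 10 nM with luciferin and ATP substrate; 0% = DMSO and -100% = full luciferase inhibition by PTC124 control; nearly all actives have a fitted effect of over 70% in size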
Procedure, shortened: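 Purified P. pyralis luciferase at 10 nM in 50 mM Tris Acetate (final), luminescence read within 5 minutes of enzyme addition to compounds. Activity normalised to PTC124 versus DMSO; concentration-response curves classed by r2, magnitude and activity.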

[13] = Cytotoxicity counterscreen for NFkB agonists and antagonists (AID 624476); note: % is set by controls: 0 for no effect and ±100 for the full control effect
[14] = qHTS Assay for Identification of Small Molecule Agonists for NFkB Signaling Pathway. (AID 624478);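 note: compounds tested together with TNF alpha at its EC50 of 10 pM; 0% is about no effect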
Procedure, shortened: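 Cells carrying an NFkB response element-driven beta-lactamase gene are co-treated with compound and 10 pM TNF alpha for 5 h, and reporter activity is then read as 460 and 530 nm fluorescence.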

[15] = qHTS Assay for Identification of Small Molecule Antagonists for NFkB Signaling Pathway. (AID 624479; calls by dose curve;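 note: pathway stimulated with TNF alpha; % is set by controls: 0 for no effect and ±100 for the full control effect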)
[16] = Cell Proliferation Assay against the TMD8 Cell Line (AID 651645); conditions: TMD8 DLBCL cell line proliferation/viability; at 46.1 µM (top of the series) unless noted;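 note: cells exposed to compound for 48 h before reading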
Procedure, shortened: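 Seed log-phase TMD8 cells in RPMI containing 5% FBS, add compounds at once, incubate 48 hours at 37C. Equilibrate to room temperature, add CellTiter-Glo, read luminescence after 15 minutes and express relative to DMSO and bortezomib controls.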

[17] = Cell Proliferation Assay against the HBL1 Cell Line (AID 651646); conditions: HBL1 DLBCL cells; at 46.1 µM (top of the series) unless noted;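 note: cells exposed to compound for 48 h before reading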
Procedure, shortened: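 HBL1 ABC DLBCL cells, 500/well in RPMI with 5% FBS, treated for 48 h at 37C. Viability read by CellTiter-Glo luminescence, normalized to DMSO as 100% and 9.2 uM bortezomib as 0%.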

[18] = Cell Proliferation Assay against the TMD8 Cell Line (Caspase readout at 16 hrs) (AID 651712)
Procedure, shortened: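 TMD8 cells in RPMI with 5% FBS were treated with compound for 16 h at 37 C, then caspase 3/7 activation was read by Caspase-Glo luminescence. Percent activity was scaled to DMSO (0%) and 9.2 uM bortezomib final (100%).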

[19] = Cell Proliferation Assay against the TMD8 Cell Line (Caspase readout at 8 hrs) (AID 651713)
Procedure, shortened: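 Percent activity derived from Caspase-Glo signal, DMSO set to 0% and bortezomib (9.2 uM final) to 100%. TMD8 cells were exposed to compound for 8 h in RPMI with 5% FBS.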

Sequence of Glucagon-like peptide 1 receptor (Homo sapiens) (P43220 whole entry, looked up): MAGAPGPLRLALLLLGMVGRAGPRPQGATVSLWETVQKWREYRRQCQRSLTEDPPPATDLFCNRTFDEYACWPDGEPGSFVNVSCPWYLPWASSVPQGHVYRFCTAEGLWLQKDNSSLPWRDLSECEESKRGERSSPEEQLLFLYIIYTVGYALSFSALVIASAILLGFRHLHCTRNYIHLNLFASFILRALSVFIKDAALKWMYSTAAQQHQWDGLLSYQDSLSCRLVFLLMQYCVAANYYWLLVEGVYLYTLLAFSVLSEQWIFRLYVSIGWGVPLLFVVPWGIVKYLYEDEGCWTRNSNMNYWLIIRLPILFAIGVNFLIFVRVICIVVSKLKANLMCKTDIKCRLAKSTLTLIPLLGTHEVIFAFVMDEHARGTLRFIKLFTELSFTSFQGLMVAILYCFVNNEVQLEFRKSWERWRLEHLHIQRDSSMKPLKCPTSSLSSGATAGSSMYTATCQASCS
Sequence of Voltage-gated inwardly rectifying potassium channel KCNH2 (Homo sapiens) (Q12809 whole entry, looked up): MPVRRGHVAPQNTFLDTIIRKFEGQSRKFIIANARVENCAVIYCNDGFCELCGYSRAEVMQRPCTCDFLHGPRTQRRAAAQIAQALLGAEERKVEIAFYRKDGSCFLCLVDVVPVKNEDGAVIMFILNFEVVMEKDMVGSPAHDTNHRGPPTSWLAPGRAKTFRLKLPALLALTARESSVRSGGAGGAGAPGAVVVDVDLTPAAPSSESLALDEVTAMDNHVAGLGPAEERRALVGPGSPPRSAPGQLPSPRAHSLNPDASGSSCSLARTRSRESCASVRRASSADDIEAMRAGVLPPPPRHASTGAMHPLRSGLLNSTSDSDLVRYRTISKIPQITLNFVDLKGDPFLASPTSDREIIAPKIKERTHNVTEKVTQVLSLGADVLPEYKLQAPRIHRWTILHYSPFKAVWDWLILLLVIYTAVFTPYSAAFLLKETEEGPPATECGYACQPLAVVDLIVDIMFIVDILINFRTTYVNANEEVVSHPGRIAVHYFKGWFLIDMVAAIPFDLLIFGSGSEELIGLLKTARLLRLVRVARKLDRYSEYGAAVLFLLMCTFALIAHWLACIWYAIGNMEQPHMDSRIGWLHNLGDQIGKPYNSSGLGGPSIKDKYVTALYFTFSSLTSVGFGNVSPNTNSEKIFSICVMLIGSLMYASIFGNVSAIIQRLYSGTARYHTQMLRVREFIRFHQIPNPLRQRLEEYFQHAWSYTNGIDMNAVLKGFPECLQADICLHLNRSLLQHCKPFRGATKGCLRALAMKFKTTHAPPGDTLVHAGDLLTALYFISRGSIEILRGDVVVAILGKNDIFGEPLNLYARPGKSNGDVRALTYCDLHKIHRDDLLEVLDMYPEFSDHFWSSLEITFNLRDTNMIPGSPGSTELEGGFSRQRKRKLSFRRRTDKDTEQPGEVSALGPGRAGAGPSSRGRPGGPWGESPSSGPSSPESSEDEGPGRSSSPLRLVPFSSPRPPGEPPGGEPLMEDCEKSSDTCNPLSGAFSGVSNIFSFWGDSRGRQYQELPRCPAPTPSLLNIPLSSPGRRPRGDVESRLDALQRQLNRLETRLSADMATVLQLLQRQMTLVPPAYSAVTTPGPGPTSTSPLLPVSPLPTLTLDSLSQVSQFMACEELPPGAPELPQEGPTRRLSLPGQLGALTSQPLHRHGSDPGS
Sequence of Glutaminase kidney isoform, mitochondrial (Homo sapiens) (O94925 whole entry, looked up, canonical isoform): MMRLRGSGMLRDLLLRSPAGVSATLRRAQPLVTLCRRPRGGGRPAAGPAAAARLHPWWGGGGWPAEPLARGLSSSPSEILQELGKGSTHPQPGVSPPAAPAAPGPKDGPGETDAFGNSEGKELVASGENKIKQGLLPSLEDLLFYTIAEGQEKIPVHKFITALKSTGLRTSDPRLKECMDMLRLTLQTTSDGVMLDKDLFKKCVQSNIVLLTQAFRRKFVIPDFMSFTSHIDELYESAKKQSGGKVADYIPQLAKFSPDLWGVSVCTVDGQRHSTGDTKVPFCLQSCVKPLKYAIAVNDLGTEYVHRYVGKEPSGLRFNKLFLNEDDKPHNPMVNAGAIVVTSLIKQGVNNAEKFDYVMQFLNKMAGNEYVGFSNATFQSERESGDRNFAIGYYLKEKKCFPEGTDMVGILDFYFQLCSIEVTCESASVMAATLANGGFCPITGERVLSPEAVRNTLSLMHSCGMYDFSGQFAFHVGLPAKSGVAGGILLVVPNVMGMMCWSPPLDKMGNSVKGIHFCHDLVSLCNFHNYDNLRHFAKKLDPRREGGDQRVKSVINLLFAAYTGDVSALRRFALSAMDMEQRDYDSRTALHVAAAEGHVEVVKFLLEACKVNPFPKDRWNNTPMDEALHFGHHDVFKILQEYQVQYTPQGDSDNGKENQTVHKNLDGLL
Sequence of Luciferin 4-monooxygenase (Photinus pyralis) (P08659 whole entry, looked up): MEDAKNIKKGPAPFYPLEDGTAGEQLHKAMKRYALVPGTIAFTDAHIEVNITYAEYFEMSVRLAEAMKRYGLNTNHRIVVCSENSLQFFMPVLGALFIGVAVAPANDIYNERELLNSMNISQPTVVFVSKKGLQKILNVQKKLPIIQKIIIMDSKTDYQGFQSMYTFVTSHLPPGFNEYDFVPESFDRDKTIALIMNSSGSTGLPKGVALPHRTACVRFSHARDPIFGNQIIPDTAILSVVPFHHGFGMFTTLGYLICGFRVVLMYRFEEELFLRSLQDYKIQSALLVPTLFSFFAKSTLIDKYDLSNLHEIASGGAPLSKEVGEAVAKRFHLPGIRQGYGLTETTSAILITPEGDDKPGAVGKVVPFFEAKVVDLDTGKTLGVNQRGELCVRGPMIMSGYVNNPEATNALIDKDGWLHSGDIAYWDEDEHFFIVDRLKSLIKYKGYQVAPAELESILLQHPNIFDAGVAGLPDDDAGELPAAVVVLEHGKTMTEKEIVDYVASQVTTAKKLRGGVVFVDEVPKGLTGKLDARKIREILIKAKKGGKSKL

Cc1cc(C(C#N)c2ccc(Cl)cc2)c(Cl)cc1NC(=O)c1cc(I)cc(I)c1O (stereo not given)
inactive: Potency [1] | Potency [2] | Potency [3]

NCCNCCNCCN
inactive: Potency [1] | Potency [2] | Potency [4] | Potency [5] | activation [6] -2.15%

Cc1cc2c(cc1S(N)(=O)=O)S(=O)(=O)CCC2
inactive: Potency [1] | Potency [2] | Potency [4] | Potency [3]

O=C(O)c1ccccc1O
inactive: Potency [1] | Potency [2] | Potency [4] | Potency [3]

COc1cc(C)c(Cc2cnc(N)nc2N)cc1OC
inactive: Potency [1] | Potency [4]

Oc1cccc(O)c1
inactive: Potency [1] | Potency [2] | Potency [4] | Potency [3] | activation [6] 5.92% | activation [7] -1.45%

Nc1ccc(S(=O)(=O)Nc2ccc(Cl)nn2)cc1
inactive: Potency [1] | Potency [2] | Potency [4]

O=c1cc[nH]c(=O)[nH]1
inactive: Potency [1] | Potency [2] | Potency [4]

CCN(CC)CCNC(C(=O)OCCC(C)C)c1ccccc1 (stereo not given)
active: Potency [1] 12.6 µM
inactive: Potency [2] | Potency [4] | Potency [3]

CSc1ccc2c(c1)C(N1CCN(C)CC1)Cc1ccccc1S2 (stereo not given)
active: Potency [1] 2.24 µM | Potency [2] 12.8 µM | Potency [4] 20.3 µM
inactive: Potency [3] | Potency [8] | outcome [9] | outcome [10] | outcome [11]

O=C(O)[C@@H]1CSCN1
inactive: Potency [1] | Potency [2] | Potency [4] | Potency [3]

CCOC(=O)[C@H](CCc1ccccc1)N[C@@H](C)C(=O)N1C(=O)N(C)C[C@H]1C(=O)O
inactive: Potency [1] | Potency [2] | Potency [4]

CC(C)(C)C(=O)NCCCC(=O)O
inactive: Potency [1] | Potency [2] | Potency [4]

[Cl][In]([Cl])[Cl]
inactive: Potency [1] | Potency [2] | Potency [4] | Potency [3] | activation [6] -6.82%

O=C1N=C(O)CN1/N=C/c1ccc(-c2ccc([N+](=O)[O-])cc2)o1
inactive: Potency [1] | Potency [8] | outcome [9] | outcome [10] | outcome [11]

CCCc1c(OCCCCc2nn[nH]n2)ccc(C(C)=O)c1O
inactive: Potency [1] | Potency [3] | activation [6] 16.1% | activation [7] -0.919%

COc1ccc2[nH]c(S(=O)Cc3ncc(C)c(OC)c3C)nc2n1 (stereo not given)
inactive: Potency [1] | Potency [4] | Potency [3]

CC(CN(C)C)CN1c2ccccc2CCc2ccccc21 (stereo not given)
inactive: Potency [8] | outcome [9] | outcome [10] | outcome [11]
active: Potency [1] 7.08 µM

CNC(=O)Oc1ccc2c(c1)[C@]1(C)CCN(C)[C@@H]1N2C
active: Potency [8] 10 µM
inactive: Potency [1] | Potency [2] | outcome [9] | outcome [10] | outcome [11] | activation [6] -2.62% | activation [7] 1%

NC1CCN(c2cccc(Cl)n2)CC1
inactive: Potency [1] | Potency [2] | Potency [4] | Potency [8] | outcome [9] | outcome [10] | outcome [11]

CC1(C)[C@@H]2CC[C@@]1(C)C(=O)C2
inactive: Potency [1] | Potency [2] | Potency [5] | activation [6] 0.0082% | activation [7] -0.497%
active: Potency [4] 2.56 µM | Potency [3] 9.99 µM

CCCCN(CCCC)CCCOC(=O)c1ccc(N)cc1
inactive: Potency [12] | Potency [2] | Potency [4]

O=C(O)Cc1sc(-c2ccccc2)nc1-c1ccc(Cl)cc1
inactive: Potency [12]

CC(C)(C(=O)O)c1ccc(C(O)CCCN2CCC(C(O)(c3ccccc3)c3ccccc3)CC2)cc1 (stereo not given)
inactive: Potency [12] | Potency [8] | outcome [9] | outcome [10] | outcome [11]

NC(=O)c1ncn([C@@H]2O[C@H](CO)[C@@H](O)[C@H]2O)c1N
128%: viability (% of control) [16]
159%: viability, percent of control [17]
inactive: Potency [1] | outcome [13] | outcome [14] | outcome [15] | Potency [18] | Potency [19]

CCN(CC)CCNC(=O)c1c(C)[nH]c(/C=C2\C(=O)Nc3ccc(F)cc32)c1C
inactive: Potency [12] | Potency [3]

N=c1c[n+](N2CCOCC2)[n-]o1
inactive: Potency [1] | Potency [8] | outcome [9] | outcome [10] | outcome [11]
